Compounds with a hit are over-represented: about 2.2% of the library has one in this group of screens.
Exocytosis inh – lytic granule exocytosis inhibition; TALL-104 LAMP-1 surface exposure, flow cytometry; cells stimulated with thapsigargin and PMA; AID 651702; 0.66% of 360,000 active; inhibition, % at 10 µM;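 active means inhibition above about 55%, limit read from the data; inconclusive means no clear call, values can overlap the other calls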
VLA-4 inh – inhibition in a human VLA-4 binding assay; VLA-4 expressing cells, ligand binding flow cytometry; inhibition, % (about 7 µM as worked out from the volumes in the protocol); 0.2% of 330,000 active; AID 2557; in the data active means inhibition above about 50%
Target sequence (P13612 whole entry, looked up): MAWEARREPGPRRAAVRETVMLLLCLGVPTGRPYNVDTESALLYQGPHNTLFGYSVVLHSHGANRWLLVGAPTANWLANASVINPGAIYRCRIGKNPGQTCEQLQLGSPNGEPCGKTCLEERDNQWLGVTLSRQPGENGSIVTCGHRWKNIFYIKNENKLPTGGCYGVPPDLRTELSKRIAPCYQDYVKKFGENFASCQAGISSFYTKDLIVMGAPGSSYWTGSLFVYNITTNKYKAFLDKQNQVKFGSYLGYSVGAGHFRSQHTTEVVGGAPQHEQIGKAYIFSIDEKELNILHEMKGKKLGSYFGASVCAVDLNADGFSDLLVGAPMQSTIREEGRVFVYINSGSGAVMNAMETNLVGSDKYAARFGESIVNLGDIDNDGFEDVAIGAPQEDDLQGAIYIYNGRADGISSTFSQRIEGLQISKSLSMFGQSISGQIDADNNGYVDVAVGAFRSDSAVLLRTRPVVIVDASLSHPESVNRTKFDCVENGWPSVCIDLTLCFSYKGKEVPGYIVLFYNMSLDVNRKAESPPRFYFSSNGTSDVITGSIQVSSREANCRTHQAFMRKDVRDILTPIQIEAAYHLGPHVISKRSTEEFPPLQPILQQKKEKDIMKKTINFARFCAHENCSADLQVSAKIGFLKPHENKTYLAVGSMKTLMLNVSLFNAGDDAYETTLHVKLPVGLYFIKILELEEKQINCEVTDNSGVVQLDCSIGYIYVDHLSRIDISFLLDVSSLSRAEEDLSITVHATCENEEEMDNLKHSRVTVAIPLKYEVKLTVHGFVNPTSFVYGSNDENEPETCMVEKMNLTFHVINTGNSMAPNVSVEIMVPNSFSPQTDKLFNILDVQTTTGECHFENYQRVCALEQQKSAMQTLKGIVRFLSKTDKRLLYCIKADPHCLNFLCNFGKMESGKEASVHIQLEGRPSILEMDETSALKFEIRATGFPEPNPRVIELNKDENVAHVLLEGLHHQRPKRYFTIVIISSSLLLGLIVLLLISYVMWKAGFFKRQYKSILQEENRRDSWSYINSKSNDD
V-ATPase pHluor – regulators of yeast V-ATPase proton transport; 0.37% of 350,000 active; S. cerevisiae, pHLuorin cytosolic pH fluorescence; response, % at 10 µM; in the data active means response mostly above about 7.3%, no sharp cut-off; inactive means mostly below about 5.4%; further: actives read high
MEX-5 binding – C. elegans MEX-5 TCR-2 RNA binding activity; Q9XUB2; MEX-5/FITC-TCR2 RNA binding, fluorescence polarization; active compounds read low; activity score (negative = inhibition of binding), % at 10 µM; 0.38% of 300,000 active; AID 1832;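 active means inhibition past about -25% in most replicates, and total fluorescence under double the plate's negative control median, limit read from the data; inconclusive means replicates evenly split on the limit, or fluorescence at least double controls; inactive means too little inhibition in most replicates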;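 further: 0% = DMSO and -100% = 5 µM competing unlabeled TCR2 RNA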
JMJD2C inh – inhibitors of human GASC-1 (JMJD2C) demethylase. Q9H3R0. GST-JMJD2C(1-420) H3K9me3 demethylation, DELFIA europium. inhibition, % at 2.35 µM. 0.069% of 330,000 active. AID 2099;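 active means more than half of a compound's replicate wells show inhibition beyond 50%, single wells judged on their own value; inconclusive means some, but no more than half, of replicates pass 50% inhibition; inactive means no replicate passes 50% inhibition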;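 further: signal counts dimethyl H3K9 product captured on neutravidin plate; 0% = median of DMSO wells and 100% = 0.3 times that DMSO median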
HTR2A ag – agonists of mouse serotonin 5-HT2A receptor (HTR2A) | AID 624169 | activation, % at 7.6 µM | CHO-K1 mHTR2A beta-arrestin complementation, luminescence; percent of 30 µM serotonin response | 0.66% of 360,000 active;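 active means activation above a run cutoff, the mean activation of all tested compounds plus 3 SD, cut at about 14% in these data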;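 further: 0% = plate median of compound wells and 100% = 30 µM serotonin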
VATPase regulator – regulators of yeast V-ATPase proton transport | shares compounds with V-ATPase pHluor | response, % at 10 µM | S. cerevisiae pHLuorin cytosolic pH | 2% of 980 active; in the data active means response above about 24%;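 further: plate controls were vehicle wells for no effect and positive control wells for full effect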
Numbers without * were called inactive; ? = inconclusive; / = no result shown.

SMILES	Exocytosis inh	VLA-4 inh	V-ATPase pHluor	MEX-5 binding	JMJD2C inh	HTR2A ag	VATPase regulator
O=C(NCCCNC(=O)c1ccc(F)cc1)c1ccc(F)cc1	-12.9	7.2	4.5	0.5	-4.8	-4.5	0.8
COc1ccc(C(=O)COC(=O)/C=C/c2ccccc2[N+](=O)[O-])cc1	-1.5	-3.0	13.7*	/	4.4	3.9	-0.4
COc1cccc(-n2c(CCn3nc(C)c([N+](=O)[O-])c3C)n[nH]c2=S)c1	-1.3	15.7	9.7*	1.7	-4.9	6.3	-2.4
COc1ccc(/C=C/C(=O)c2ccoc2)cc1	-4.8	5.9	2.1	1.7	2.3	-0.4	/
O=C(COC(=O)CCC(=O)c1ccc(F)cc1)NCCc1ccccc1	-2.3	13.1	0.6	/	-2.3	0.7	-5.8
O=C1CCC/C(=N\NC(=O)c2ccc(NS(=O)(=O)c3ccc(Br)cc3)cc2)C1	-6.7	22.5	13.6*	0.0	2.5	-1.8	-1.5
O=C(O)C1CCC1C(=O)Nc1nc(-c2ccc(Cl)s2)cs1 (stereo not given)	7.4	-6.7	12.4*	-0.6	-11.6	4.4	0.3
CCC(=O)N1c2ccc(S(=O)(=O)NCCc3ccc(OC)c(OC)c3)cc2CC1C (stereo not given)	16.3	6.5	-0.9	-0.1	-10.7	-7.3	/
CCOc1ccc(NC(=S)NCc2nc3ccccc3[nH]2)cc1	7.2	-7.6	10.5*	-0.1	-20.2	1.2	-1.2
Cc1c(Cl)cnc(NC(=O)COC(=O)c2ccncc2)c1Cl	5.0	0.0	5.9	/	-3.1	-5.9	/
Cc1cc(C)c(OCC(=O)NCC(C)(C)N2CCOCC2)c(C)c1	3.1	3.9	1.1	-0.6	7.0	-7.8	/
Cc1ccc(S(=O)(=O)N2CCN(C(=O)c3cc(S(=O)(=O)N4CCOCC4)c(Cl)cc3Cl)CC2)cc1	-0.2	/	-2.0	/	/	-6.0	/
COc1cccc(CN2CCN(C(=O)c3cccs3)CC2)c1OC	-3.1	-0.9	2.5	-4.2	-14.1	6.9	/
CCCCC(C(=O)NC1CCCC1)N(C(=O)c1snc(C(N)=O)c1N)c1ccc(C)cc1 (stereo not given)	-16.1	6.9	-3.5	-1.4	0.0	-3.5	/
CCOC(=O)CSc1nnc(-c2ccccc2)o1	5.1	-5.7	1.8	1.4	11.8	-3.7	-3.2
COc1ccc(N(CC(=O)NCCC2=CCCCC2)S(=O)(=O)c2ccccc2)cc1OC	0.7	4.5	14.3*	0.3	-14.7	4.4	-1.1
O=C1C2C3C=CC(CC3)C2C(=O)N1/N=C/c1ccccc1O (stereo not given)	2.5	-1.4	-1.5	1.2	2.8	1.5	/
CC(=O)NCCNS(=O)(=O)c1ccc(C)c([N+](=O)[O-])c1	-1.1	0.8	10.2*	/	-5.1	-3.0	1.3
COc1cc(NC(=O)CCc2nnc3ccc(N4CCCC4)nn23)cc(OC)c1OC	-0.9	1.8	8.5	-3.1	29.5	0.5	/
C=CCN(C(=O)c1oc2c(Cl)cc(C)cc2c1C)C1CCS(=O)(=O)C1 (stereo not given)	1.3	5.9	-0.3	2.0	-22.8	7.2	/
O=c1[nH]c(=O)c2[nH]c(=S)[nH]c2[nH]1	-2.7	/	11.4	/	/	6.6	/
CC(=O)c1cccc(S(=O)(=O)N2CCN(c3ccccc3F)CC2)c1	1.3	5.1	11.9*	1.5	-19.7	3.4	-1.5
COc1cccc(/C(N)=N/OC(=O)Cc2ccccc2[N+](=O)[O-])c1	-2.3	4.6	13.8*	3.1	-29.7	-0.7	-0.2
Cc1cccc(NC(=O)CCN2CCN(C/C=C/c3ccccc3)CC2)c1	-0.8	2.6	-4.5	1.8	30.7	-7.8	/
CCCCCC(=O)Nc1cccc(C2=NOC3(C2)C[C@@H](C(N)=O)N(C(=O)CC(c2ccccc2)c2ccccc2)C3)c1 (stereo not given in full)	-0.6	1.3	-6.7	-0.6	-4.5	5.2	/
SMILES	Exocytosis inh	VLA-4 inh	V-ATPase pHluor	MEX-5 binding	JMJD2C inh	HTR2A ag	VATPase regulator
O=C(CSc1nnc(CNC(=O)c2c(F)cccc2F)o1)NCCc1ccccc1	13.5	-3.4	-2.0	0.4	19.6	10.2	/
O=C(C1COc2ccccc2O1)N1CCN(Cc2ccc(Br)cc2F)CC1 (stereo not given)	5.9	-1.6	3.1	2.9	6.0	-2.6	/
O=C(c1ccco1)N1CCN(C(=O)c2cc(-c3ccccc3)nc3ccccc23)CC1	-1.0	-2.7	-7.8	2.4	2.8	0.0	/
Cc1cc(OCCCC(=O)NC2=NCCS2)ccc1Cl	-3.4	3.7	9.5*	-0.1	8.5	-4.5	-2.1
COc1ccccc1NC(=O)c1c(Nc2ccccc2C)sc(C(=O)Nc2cccc(Cl)c2)c1N	26.8	14.6	11.7*	-0.9	13.2	-0.2	-1.9
CCOC(=O)N=Nc1c(O)n(CC)c2ccccc12	-6.8	18.9	-3.5	1.1	0.7	-1.3	-1.8
CN(CC(=O)Nc1cc(S(=O)(=O)N2CCOCC2)ccc1Cl)C1CCS(=O)(=O)C1 (stereo not given)	1.4	4.7	7.6*	0.9	4.5	6.0	4.0
COc1ccc(CCN2CCCC(CN(C)C(=O)c3cc(C)oc3C)C2)cc1 (stereo not given)	16.7	5.9	-3.1	1.3	-1.6	-6.5	/
COc1ccc(S(=O)(=O)N(CC(=O)N2CCN(C)CC2)c2ccc(C)cc2)cc1OC	-5.7	-7.0	11.5*	-1.6	-4.1	1.7	0.2
CCOC(=O)Cn1c(C)cc(=O)c2ccccc21	-2.6	5.1	-0.4	-0.8	56.5	5.6	-4.9
CC(C)c1ccc(C(=O)OCC(=O)Nc2cccc(S(=O)(=O)NC3=NCCC3)c2)cc1	-1.8	/	7.2*	/	/	-3.8	1.4
CC(C)(C)OC(=O)NCCCC1=CC2=CC(=O)C(C)(O)C(=O)C2=CO1 (stereo not given)	/	-5.9	/	-20.0	7.0	/	/
CCC1C(=NO)C(CC)C(c2ccccc2)NC1c1ccccc1 (stereo not given)	5.2	5.6	0.2	-0.2	1.9	-0.2	/
Cc1ccc(C(=O)Nc2ccc(N3CCCCC3)cc2)cc1	-5.4	7.0	9.9*	/	/	2.9	3.4
COc1cc(NC(=S)NC(=O)c2ccccc2F)ccc1NC(=O)c1ccco1	0.3	4.6	54.4*	-4.3	-22.6	0.9	1.6
Cc1nc2ccccc2c(=O)n1/N=C/c1ccccc1O	1.8	2.0	2.8	/	-2.9	0.0	/
CCOC(=O)N=Nc1c(O)n(Cc2ccccc2)c2ccccc12	-2.6	-9.4	2.3	-1.8	-1.5	-1.8	-2.5
NS(=O)(=O)c1cccc(NC(=O)CSc2nnc(-c3ccccc3)o2)c1	-6.2	0.4	-8.6	/	-6.1	4.2	0.0
COc1ccc(Cl)cc1S(=O)(=O)N1CCCC(C(=O)N2CCOCC2)C1 (stereo not given)	0.8	-2.4	9.5*	-1.1	2.4	-2.8	2.7
COc1ccc(Nc2nc(-c3cccnc3)cs2)c(OC)c1	9.8	-7.7	9.1*	-2.7	21.0	-10.3	2.9
COc1ccc(CN2C(=O)c3ccccc3C2C(=O)NC2CCCC2)c(OC)c1 (stereo not given)	-0.7	1.3	9.8*	1.9	8.5	-2.5	0.5
COC(=O)C1CCN(C(=O)Cn2nnc(-c3cccc(F)c3)n2)CC1	-3.3	-1.7	1.5	-3.2	-6.6	9.1	/
COC(=O)c1cc(S(=O)(=O)Nc2cccc(C)c2C)cn1C	-0.4	-3.1	11.4*	4.1	-11.7	-3.5	5.7

From PubChem
